From publication PMC5540273 (PLoS ONE, 2017)

Tests used:
Settings in all cases: concentration: 1 μM, replicates: in singlicate; n = 1
MRCKA = test system: MRCKA
MRCKB = test system: T1, MRCKB
T1 construct: gene CDC42BPB

MST1R = test system: MST1R
MST1 = test system: T2, MST1
T2 construct: gene STK4

MST2 = test system: T3, MST2
T3 construct: gene STK3

MST3 = test system: T4, MST3
T4 construct: gene STK24

MST4 = test system: MST4
MTOR = test system: MTOR
MUSK = test system: MUSK
MYLK2 = test system: MYLK2
MYLK4 = test system: MYLK4
MYLK = test system: MYLK
MYO3A = test system: MYO3A
MYO3B = test system: MYO3B
NDR1 = test system: T5, NDR1
T5 construct: gene STK38

NDR2 = test system: NDR2
NEK10 = test system: NEK10
NEK11 = test system: NEK11
NEK1 = test system: NEK1
NEK2 = test system: NEK2
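Also: KINOMEscan kinase panel screen.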

Compound | %Inh (MRCKA) | %Inh (MRCKB) | %Inh (MST1R) | %Inh (MST1) | %Inh (MST2) | %Inh (MST3) | %Inh (MST4) | %Inh (MTOR) | %Inh (MUSK) | %Inh (MYLK2) | %Inh (MYLK4) | %Inh (MYLK) | %Inh (MYO3A) | %Inh (MYO3B) | %Inh (NDR1) | %Inh (NDR2) | %Inh (NEK10) | %Inh (NEK11) | %Inh (NEK1) | %Inh (NEK2)
COc1ccc(-c2oc3ncnc(N)c3c2-c2ccc(OC)cc2)cc1 [SB-589132] | 0% | 0% | 46% | 7% | 0% | 0% | 0% | 75% | 17% | 0% | 9% | 18% | 25% | 0% | 15% | 37% | 49% | 45% | 9% | 5%
FC(F)(F)c1cc(Nc2nccc(-c3c(-c4ccc(Cl)cc4)nn4ncccc34)n2)ccc1Cl [GW829351] | 0% | 9% | 0% | 0% | 3% | 0% | 0% | 0% | 0% | 0% | 1% | 0% | 0% | 0% | 16% | 0% | 0% | 0% | 0% | 0%
Cl.c1ccc(Cn2ncc3cc(Nc4ncnc5ccccc45)ccc32)cc1 [GW273749] | 10% | 0% | 27% | 0% | 8% | 0% | 0% | 8% | 0% | 2% | 37% | 8% | 14% | 0% | 12% | 0% | 0% | 0% | 0% | 5%
CSc1nn2c(=O)cc(N3CCOCC3)nc2n1Cc1cccc(Cl)c1Cl [GSK2347225] | 29% | 4% | 59% | 6% | 0% | 4% | 0% | 28% | 16% | 15% | 4% | 12% | 0% | 0% | 23% | 0% | 29% | 0% | 0% | 0%
Cc1cccc(-c2nc(Nc3ccc4[nH]nnc4c3)c3ccccc3n2)n1 [GW867587] | 0% | 2% | 0% | 0% | 0% | 0% | 0% | 5% | 2% | 0% | 1% | 0% | 0% | 0% | 0% | 6% | 0% | 0% | 0% | 0%
Nc1nccc2scc(-c3ccc4c(c3)CCN4C(=O)Cc3cc(F)ccc3F)c12 [GSK2587663] | 15% | 0% | 35% | 8% | 3% | 15% | 0% | 4% | 10% | 0% | 0% | 24% | 0% | 0% | 0% | 0% | 12% | 9% | 0% | 7%
Clc1ccc(-c2cc(-c3c[nH]nc3-c3ccccn3)ccn2)cc1 [GW681251] | 0% | 1% | 0% | 0% | 0% | 0% | 0% | 20% | 12% | 0% | 0% | 0% | 0% | 0% | 0% | 0% | 12% | 0% | 0% | 0%
CCC(CC)(CC)n1cnc2c(N)ncnc21 [SKF-97620] | 0% | 13% | 0% | 6% | 7% | 10% | 30% | 14% | 11% | 19% | 0% | 0% | 0% | 35% | 42% | 16% | 65% | 0% | 0% | 0%
FC(F)(F)c1ccc(-c2cc(-c3c[nH]nc3-c3ccccn3)ccn2)cc1 [GW599550] | 19% | 0% | 33% | 17% | 8% | 8% | 0% | 13% | 14% | 13% | 1% | 21% | 27% | 0% | 22% | 9% | 17% | 24% | 9% | 1%
CCCc1ccc(S(=O)(=O)NC2CCN(c3ccnc(Nc4ccc(OC)cc4)n3)C2)cc1 (centres unmarked) [GSK1379737] | 10% | 0% | 39% | 65% | 0% | 0% | 0% | 28% | 9% | 0% | 0% | 30% | 15% | 0% | 0% | 0% | 21% | 27% | 0% | 0%
